Compound activity deposited in PubChem by National Center for Advancing Translational Sciences (NCATS).
Only some compounds are listed: those with a hit (about 6.2% of all), similar ones and a draw of the others.
HT1080 IDH1KD tx – kills HT-1080 cells with IDH1 knockdown. HT-1080 IDH1 knockdown viability, ATP luminescence, 48 h. Potency, µM (titrated, usually from 46.1 µM), usual class: cytotoxic. AID 686971. 360,000 compounds, 2% hits
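Viability of IDH1-knockdown HT-1080 fibrosarcoma cells was assessed by CellTiter-Glo after 48 h at 37 °C with titrated compound; concentration-effect curves were classified by fit quality and response size.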
KB-3-1 cytotox – KB-3-1 parental cell cytotoxicity; KB-3-1 viability, CellTiter-Glo ATP luminescence, 72 h; Potency, µM (top dose mostly 46.1 µM), most hits filed as cytotoxic; 400,000 compounds, 1.4% hits; also: nearly all actives have a fitted effect of over 60% in size
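Parental KB-3-1 adenocarcinoma cells in phenol-red-free DMEM with 10% FBS were pin-treated with compounds at several concentrations, incubated 72 h at 37 °C, and viability read by CellTiter-Glo luminescence; concentration-effect curves were fitted after normalization.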
HT1080-NT tox – kills 2HG-producing HT-1080-NT fibrosarcoma cells; 360,000 compounds, 1.6% hits; Potency, µM (series often up to 46.1 µM), actives largely listed as cytotoxic; HT-1080-NT fibrosarcoma viability, CellTiter-Glo ATP luminescence, 48 h; AID 686970;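 also: NT is the 2HG producing partner of a matched IDH1 knockdown line; nearly all actives have a fitted effect of over 55% in size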
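Viability by CellTiter-Glo luminescence after 48 h compound exposure at 37C of HT-1080-NT cells (750/well, RPMI, 5% FBS). % activity scaled between DMSO wells and medium-only wells, then curve-fitted and categorized by curve class.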
ATXN viability – cell viability loss in ATXN counter-screen. S2 cells (HEK-293 line with an ATXN2-luciferase reporter) viability, CellTiter-Fluor protease fluorescence, 24 h. Potency, µM (top dose mostly 56.7 µM), actives largely listed as cytotoxic. 400,000 compounds, 0.49% hits. AID 651635; also: nearly all actives have a fitted effect of over 40% in size
ATXN2 expr inh – inhibitors of ATXN2 expression; Potency, µM (highest dose often 57 µM), usual class: inhibitors; 360,000 compounds, 0.72% hits; HEK-293 ATXN2-luciferase reporter, luminescence, 24 h; AID 1745845; also: nearly all actives have a fitted effect of over 55% in size
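qHTS (up to 57 uM final) was run with 24 h compound exposure of reporter cells at 37 °C. Each well was multiplexed: SteadyGlo luminescence measured ATXN2-luciferase expression after a fluorogenic Gly-Phe-AFC viability readout (25 uM final).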
KB-V1 MDR tox – KB-V1 MDR subline cytotoxicity. KB-V1 MDR cells viability, CellTiter-Glo, 72 h. Potency, µM (series often up to 46.1 µM), actives largely listed as cytotoxic. AID 1347076. 400,000 compounds, 3.4% hits; also: nearly all actives have a fitted effect of over 60% in size
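KB-V1, DMEM (no phenol red) + 10% FBS; cpd pin-transferred, titration series; 72 h, 37 degrees C; CellTiter-Glo, luminescence. Data normalized, curve-fit.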
A number is an active result; - = inactive; ? = inconclusive; . = no result given; ! = not active in a repeat; [ ] = another dose, or the depositor's remark. Calls follow the shape of the dose curve; as a rule, active = well fitted curve in the direction sought with a large enough effect; inconclusive = small, poorly fitted or top-dose-only effect, or another doubt; inactive = no such curve, though single readings can be large; an effect the other way counts as inactive or inconclusive.

SMILES	HT1080 IDH1KD tx	KB-3-1 cytotox	HT1080-NT tox	ATXN viability	ATXN2 expr inh	KB-V1 MDR tox
Fc1ccc(Nc2nc(Nc3ccc(F)cc3)nc(N3CCOCC3)n2)cc1	.	-	.	-	-	-
CN1CC2=Cc3ccccc3OC23Oc2ccccc2C=C3C1	?	?	16µM	?	-	?
Cc1ccc2c(c1)c(=O)c(Br)c(C)n2Cc1ccccc1	-	?	-	-	-	18.4µM
CCn1c(N2CCN(S(=O)(=O)c3ccc(Cl)cc3)CC2)nc2ccccc21	?	?	-	-	-	8.2µM
Cc1nn(Cc2ccccc2Cl)c2sc(C(=O)NC(C)(C)C)cc12	?	?	?	-	-	?
COc1ccc(/C=N/NC(=O)CCCOc2ccc(Cl)cc2Cl)cc1[N+](=O)[O-]	-	?	-	?	-	20.6µM
Cc1ccc(C(=O)Nc2cnc3ccccc3c2)cc1	-	-	-	-	2.2µM	?
Cc1nn(Cc2ccccc2)c(C)c1NC(=O)CSc1nc2sc3c(c2c(=O)n1C)CCC3	-	9.2µM	-	-	-	?
COc1cc(C(=O)N2CCN(Cc3ccccc3C(F)(F)F)CC2)cc(OC)c1OC	-	-	-	-	-	15µM
Nc1nn(-c2ccccc2)c(N)c1N=Nc1ccccc1F	5.8µM	?	8.2µM	?	-	4.6µM
CN(CC1COCCO1)C(=O)c1cnn(-c2nccc(-c3ccccc3C(F)(F)F)n2)c1C1CC1 (centres undefined)	.	.	.	-	.	.
CSCCC(c1nnnn1-c1c(C)cccc1C)N1CCN(C/C=C/c2ccccc2)CC1 (centres undefined)	?	?	?	-	-	?
Cc1ccc(NC(=O)NCC2CCN(Cc3cccc(Cl)c3)CC2)cc1Cl	-	?	11.6µM	?	?	?
CCN(c1ccccc1)S(=O)(=O)c1ccc(Cl)c(NC(=O)CN2CCCCCC2)c1	?	?	?	-	?	21µM
CCOC(=O)c1c(C)[nH]c(C(=O)COC(=O)C2(C)CC2(Cl)Cl)c1C (centres undefined)	?	-	-	-	-	13µM
COc1ccc(CN(C)C(=O)CNC(=O)c2sc3ccccc3c2Cl)c(OC)c1OC	-	?	-	?	-	5.8µM
O=C(O)c1ccccc1NC(=O)N1c2ccccc2Sc2ccccc21	.	-	.	-	-	-
Cc1cc([N+](=O)[O-])ccc1NC(=O)/C=C/c1cccs1	-	?	-	?	-	8.2µM
CCOc1ccc(Nc2nc(NCCN3CCOCC3)nc(OC)n2)cc1	-	-	-	-	-	18.4µM
O=c1[nH]c(=S)c2n[nH]nc2[nH]1	.	-	.	.	.	?
Cn1c2ccccc2c2cc(/C=N/NC(=O)c3ccccc3F)ccc21	18µM	-	?	-	-	-
NC(=O)c1ccccc1NC(=O)CN1CCCCCC1	-	-	-	-	-	-
COc1ccc2ccccc2c1/C=N/NC(=O)c1nnn(-c2nonc2N)c1C(C)C	?	-	-	-	-	?
CC(=Nc1ccccc1)C1=C(O)CC(C)(C)CC1=O	-	-	-	-	-[11.3 µM]	-
COc1ccc2[nH]c(=O)c(C(c3nnnn3C3CCCC3)N(C)C3CCCCC3)cc2c1 (centres undefined)	-	-	-	-	-	5.17µM
SMILES	HT1080 IDH1KD tx	KB-3-1 cytotox	HT1080-NT tox	ATXN viability	ATXN2 expr inh	KB-V1 MDR tox
Clc1ccccc1OCc1nnc(-c2ccccc2Br)o1	-	-	-	-	-	-
O=[N+]([O-])c1cc(/C=N/N2CCN(C3c4ccccc4-c4ccccc43)CC2)ccc1Cl	-	20.6µM	-	-	-	?
CCOc1cc(-c2nc3n(c(=O)c2C#N)CCS3)ccc1O	-	?	-	-	-	-
CCN(CC)CCNC(=O)c1cnn(-c2ncc3c(n2)-c2ccc(OC)cc2CC3)c1C	.	.	.	-	.	.
O=C1NC(=Nc2ccc(O)cc2)S/C1=C/c1ccco1	?	?	?	?	-	8.2µM
CCc1ccc(CN2CCN(S(=O)(=O)Cc3ccccc3)CC2)cc1	-	-	-	-	-	10µM
Cc1cc(NC(=O)CSc2nc3ccccc3c(=O)n2C2CCCC2)no1	1.8µM	?	?	?	-	1.3µM
COc1cccc(-n2nnnc2SCC(=O)Nc2ccccc2OC)c1	-	-	-	-	-	-
CC(=Nc1ccccc1)C1=C(O)CCCC1=O	-	-	-	-	-	-
Cc1cccc(-n2ncc3c(N4CCN(c5ccccc5)CC4)ncnc32)c1	.	-	.	.	.	-
C/C(=N\NC(=O)c1cccs1)c1c(O)cc(C)oc1=O	-	-	-	-	-	-
Cc1ccc(C)c(NC(=O)C(Sc2nncn2C)c2ccccc2)c1 (centres undefined)	-	-	-	?	-	15µM
COc1ccc(-n2ncc3c(N4CCN(c5cc(C)ccc5C)CC4)ncnc32)cc1	-	-	-	-	-	-
O=[S+]([O-])(Nc1ccccc1F)c1cccc(NC/C=C/c2ccccc2)c1	.	-	.	.	.	-
CCOc1ccc(-n2c(SCC(=O)Nc3ccc(Br)cc3)nc3n[nH]c(C)c3c2=N)cc1	16µM	-	15µM	?	?	-
CCC(C)c1ccccc1NC(=O)COC(=O)c1ccc(N2CCCC2)c([N+](=O)[O-])c1 (centres undefined)	-	0.0023µM	-	-	-	-
CNC(=O)CCc1nc(-c2ccc(C(C)(C)C)cc2)no1	-	-	-	-	-	-
Cc1ccc(N(Cc2ccccc2)C(=O)c2ccc(F)c(S(=O)(=O)N3CCOCC3)c2)cc1	-	?	-	-	-	3.66µM
CC(=O)N1CCCc2cc(S(=O)(=O)N3CCCC(C(=O)N4CCN(c5cc(C)ccc5C)CC4)C3)ccc21 (centres undefined)	?	?	?	25µM!	20µM	?
CC(=O)c1cccc(NS(=O)(=O)c2ccc(-c3cnc(C4CC4)o3)cc2)c1	?	?	20.6µM	?	.	?
Cc1cc2nc(/C=C/c3nc4cc(C)c(C)cc4[nH]3)[nH]c2cc1C	-	-	-	.	.	-
Cc1ccc2nc(NC(=O)CSCC(=O)OCC(=O)c3ccc(Br)cc3)sc2c1	-	-	-	-	5.62µM	-
Cc1nnc(SC(=O)N2c3ccccc3Sc3ccccc32)s1	7.1µM	-	8.9µM	.	25µM	?
O=C(NCC1Cc2cccc(-c3cncnc3)c2O1)C1CC1 (centres undefined)	.	.	.	-	.	.
COc1ccc(OC)c(N(C)S(=O)(=O)c2ccc3c(c2)NC(=O)CC(=O)N3)c1	.	-	.	-	-	?
COc1ccc2ccccc2c1/C=N/NC(=O)c1cccc(C)c1	-	-	-	-	.	-
